In the library only some 0.85% were active in any assay of this set; here they are far more common.
APEX1 inh – qHTS Assay for Inhibitors of the Human Apurinic/apyrimidinic Endonuclease 1 (APE1); DNA repair nuclease/redox regulator APEX1 (Homo sapiens), P27695; recombinant APE1, TAMRA/BHQ-2 abasic DNA cleavage fluorescence; 350,000 tested, 0.35% active; Potency, µM (series often up to 65.8 µM), for inactives: at the top dose activity change, negative = inhibition, most hits filed as inhibitors; AID 2517, 2012;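 further: plate controls were vehicle for no effect and reference inhibitor for full effect; nearly all actives have a fitted effect of over 55% in size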
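Measures dequenching upon AP-site incision of a 5'-TAMRA/3'-BHQ-2 THF-containing duplex, 50 nM; human APE1 0.75 nM after 15 min room-temperature exposure to compound; kinetic three-point read at one-minute spacing.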
RECQ1 inh – qHTS Assay for Inhibitors of RecQ-Like Dna Helicase 1 (RECQ1) | 240,000 tested, 0.54% active | AID 2549, 2010 | Potency, µM (top dose mostly 57.3 µM), for the others: at the top dose activity, negative = inhibition, usual class: inhibitors | ATP-dependent DNA helicase Q1 (Homo sapiens), P46063 | RECQ1 DNA unwinding, red fluorescence kinetic read;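 further: plate controls were vehicle for no effect and no enzyme for full effect; nearly all actives have a fitted effect of over 30% in size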
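50 nM RECQ1T1 preincubated 15 min with compound in Tris pH 8.0 buffer with MgCl2, DTT, Tween-20 and 2.5 ug/ml poly(dI-dC); started with 200 nM TAMRA/BHQ-2 forked duplex and 2 mM ATP. Unwinding read as fluorescence (525/598 nm), two reads 2 h apart.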
GLS inhibitor – qHTS for Inhibitors of Glutaminase (GLS). GLS enzymatic activity, qHTS titration. AID 624170, 2012. Glutaminase kidney isoform, mitochondrial (Homo sapiens), O94925. Potency, µM (doses to about 45.5 µM), inactives show at the top dose activity change, negative = inhibition, usual class: inhibitors. 410,000 tested, 0.21% active
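Glutamate formation by hKGA was monitored fluorometrically using coupled glutamate oxidase, HRP and Amplex Red. Substrate was added as 1 mM L-glutamine solution; incubation was 30 min at RT after an initial read.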
PGK inhibitor – qHTS Assay to Find Inhibitors of Phosphoglycerate Kinase; PGK/GAPDH coupled, Kinase-Glo luminescence, 60 min; 380,000 tested, 0.043% active; AID 602233, 2012; Phosphoglycerate kinase, glycosomal (Trypanosoma brucei brucei), P07378; Potency, µM (series often up to 57.5 µM), for inactives: top-dose activity change, negative = inhibition, most hits filed as inhibitors; further: nearly all actives have a fitted effect of over 60% in size
Target sequence (P07378 whole entry, looked up): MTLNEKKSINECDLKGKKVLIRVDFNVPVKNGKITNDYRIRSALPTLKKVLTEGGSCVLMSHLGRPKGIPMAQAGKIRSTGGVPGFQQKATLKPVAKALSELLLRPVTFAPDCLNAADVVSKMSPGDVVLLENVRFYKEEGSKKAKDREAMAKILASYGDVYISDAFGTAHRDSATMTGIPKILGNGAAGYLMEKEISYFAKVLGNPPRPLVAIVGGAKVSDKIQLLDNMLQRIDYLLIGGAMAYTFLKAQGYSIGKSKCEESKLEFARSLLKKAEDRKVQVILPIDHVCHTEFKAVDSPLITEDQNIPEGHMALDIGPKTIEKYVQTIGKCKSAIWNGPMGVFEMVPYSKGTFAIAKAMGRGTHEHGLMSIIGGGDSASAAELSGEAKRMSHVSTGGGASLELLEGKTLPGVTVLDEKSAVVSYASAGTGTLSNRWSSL
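Luminescent ATP detection (Kinase-Glo Plus) follows a 60-minute room-temperature incubation, with wells lacking PGK as controls. Buffer: 100 mM TEA (pH 7.6), 5 mM MgCl2, 0.01% Tween-20. Coupling enzyme GAPDH (100 nM final) supplies unstable 1,3-BPG in-well.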
TDP1 block – qHTS Assay for Inhibitors of Tyrosyl-DNA Phosphodiesterase (TDP1); recombinant TDP1, AlphaScreen DNA substrate cleavage; Potency, µM (top dose mostly 130 µM), for the others: top-dose activity change, negative = inhibition, actives largely listed as inhibitors; 350,000 tested, 0.28% active; AID 485290, 2010; further: nearly all actives have a fitted effect of over 40% in size
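Signal: AlphaScreen proximity between streptavidin donor and anti-FITC acceptor beads on intact substrate. Reaction: Tdp1 1 nM, substrate 15 nM final, 5 min RT after 15 min compound preincubation.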
BLM helicase inh – qHTS Assay for Inhibitors of Bloom's syndrome helicase (BLM) | 350,000 tested, 0.2% active | AID 2528, 2010 | recombinant BLM DNA unwinding, fluorescence dequenching | RecQ-like DNA helicase BLM (Homo sapiens), P54132 | Potency, µM (titrated, usually from 56.1 µM), without a hit: top-dose activity change, negative = inhibition, most hits filed as inhibitors;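 further: plate controls were vehicle for no effect and no enzyme for full effect; nearly all actives have a fitted effect of over 35% in size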
Numbers without * were called inactive; i = inactive; u = inconclusive; x = not tested or not shown; ! = a repeat was not active; [ ] = remark or other dose. The call rests on the fitted dose curve; in most records, active means well fitted curve in the direction sought with a large enough effect; inconclusive means small, poorly fitted or top-dose-only effect, or another doubt; inactive means no such curve, though single readings can be large; an effect the other way counts as inactive or inconclusive. Unless noted, on the % scale 0 is the no-effect control and ±100 the full control effect; potency means the concentration at half of the fitted maximal effect.

SMILES	APEX1 inh	RECQ1 inh	GLS inhibitor	PGK inhibitor	TDP1 block	BLM helicase inh
CC(C)(C)NC[C@H](O)COc1ccccc1C1CCCC1	-2%[21 µM]	x	x	x	x	x
Cc1cc(C)n(Cc2ccc(C(=O)N/N=C/c3ccc(-c4ccc([N+](=O)[O-])cc4)o3)o2)n1	2.7µM*	x	6%	u	x	16µM*
COc1ccccc1/C=C/C=N/n1c(-c2n[nH]c3c2CCC3)n[nH]c1=S	3%	-2%	u	-7%	4%	-14%
CCOC(=O)CCc1cc(F)c(S(=O)(=O)N2CCN(S(=O)(=O)c3ccc4c(c3)OCCO4)CC2)cc1F	x	x	x	x	0%	x
O=C(O)CCc1ccc(-c2cccs2)o1	u	-21%	14%	x	16µM*	1%
CO/N=C(/C(=O)N[C@@H]1C(=O)N2C(C(=O)O)=C(CSc3cnns3)CS[C@H]12)c1csc(N)n1	x	x	32µM*	x	x	2%
CN(C)c1cccc(S(=O)(=O)N2CCCN(S(=O)(=O)c3ccc4c(c3)OCCO4)CC2)c1	x	x	x	x	3%	x
O=S1(=O)CC(N2CC=CC2)CN1C1CCCCC1 (configuration not stated)	x	x	11µM*	x	x	x
Cc1onc(-c2c(Cl)cccc2Cl)c1C(=O)N[C@@H]1C(=O)N2[C@@H]1SC(C)(C)[C@@H]2C(=O)O	-1%	x	10µM*!	-1%	x	-4%
CCCCNC(=O)CC1N=C2c3ccccc3N=C(SCC(=O)Nc3cccc(OC)c3)N2C1=O (configuration not stated)	14%	-3%	7.1µM*	0%	2%	1%
COc1ccc2nc(-c3ccc(N(C)C)cc3)sc2c1	-2%	i	x	x	4%	0%
COc1ccc(/C=N\NC(=O)CNC(=O)C(c2ccccc2)c2ccccc2)cc1[N+](=O)[O-]	-9%	5%	0%	-2%	3%	-1%
COc1ccc(C2=Nn3c(nnc3-c3ccccc3OC)SC2)cc1	x	x	x	x	0%	x
O=C(O)c1ccccc1NS(=O)(=O)c1ccc(N/N=C/c2ccc(O)c(O)c2)c([N+](=O)[O-])c1	x	x	-9%	35µM*	x	x
COc1cc(NS(=O)(=O)c2ccc([N+](=O)[O-])cc2)c2ncccc2c1	-5%	i	x	x	24%	-6%
N#C/C(=C1/SCC(c2ccccc2Cl)S1)n1ccnc1 (configuration not stated)	x	x	-6%	x	6%	-7%
COc1cc(/C=C/C(=O)OCC(=O)N2CCCc3ccccc32)ccc1O	-1%	x	10µM*	7%	-3%	x
Cc1ccc(S(=O)(=O)N2CCN(C(=O)/C=C/c3ccco3)CC2)cc1	3%	5%	140%	-18%	3%	-9%
COc1ccc(C2Nc3ccccc3C(=O)N2Cc2ccccc2)cc1COc1cccc(C(F)(F)F)c1 (configuration not stated)	x	x	x	x	0%	x
O=C(NCc1ccccc1)C1=C[C@H](c2csc3ccccc23)C[C@H](OCCCCO)O1	-2%	-22%	-5%	-5%	1%	-12%
COc1cccc(C2c3c(ncn(-c4ccccc4-c4ccccc4)c3=N)Oc3ccc4ccccc4c32)c1 (configuration not stated)	x	x	x	x	1%	x
O=C(CSc1nnc(SCc2ccccc2)s1)N/N=C/C=C/c1ccco1	13µM*	22µM*	6%	-10%	-14%	25µM*
O=C1CCCC2=C1C1(CCSC1)N=C(Nc1nc3ccccc3o1)N2 (configuration not stated)	x	x	x	x	0%	x
COc1cccc(C2=Nn3c(nnc3-c3cc(OC)cc(OC)c3)SC2)c1	-6%	-10%	x	x	7%	-10%
CCOC(=O)c1ccc(N2C(=O)C3CC=CCC3C2=O)cc1 (configuration not stated)	0%	-11%	5%	x	6%	-2%
SMILES	APEX1 inh	RECQ1 inh	GLS inhibitor	PGK inhibitor	TDP1 block	BLM helicase inh
Cc1ccc2[nH]c(=O)c3cc(C(=O)N4CCN(C(=O)c5ccco5)CC4)sc3c2c1	u	-24%	3%	-4%	56µM*	-9%
CN=c1scc(-c2ccccc2F)n1/N=C/c1ccc(O)c(O)c1O	10µM*	7.9µM*	-30%	u	10%	u
COc1ccc(NC(=O)CN(C)C(=O)c2cccc(Oc3ccccc3)c2)cc1	-9%	x	-3%	-10%	3%	x
Oc1ccc(COc2ccccc2Cl)c2cccnc12	x	x	x	x	3%	x
CC1CCCCN1C(=O)COC(=O)c1ccc(S(C)(=O)=O)c([N+](=O)[O-])c1 (configuration not stated)	x	x	x	x	-1%	x
CN(C)S(=O)(=O)c1cccc(NC(=S)N/N=C/c2ccc(O)c(O)c2O)c1	u	-8%	7.9µM*	-1%	x	-11%
N#Cc1cccc(-c2csc(N3CCC(C(N)=O)CC3)n2)c1	-10%	x	x	x	x	x
CC[n+]1ccc(C[n+]2ccccc2)c2ccccc21	-1%	3%	1%	i	22µM*	-5%
COc1ccc(/C=C/C(=O)O)cc1S(=O)(=O)NC1CCS(=O)(=O)C1 (configuration not stated)	-3%	i	10%	u	50µM*	3%
COc1cc(/C=C(\C#N)c2[nH]nc(N)c2C#N)cc(OC)c1O	-5%	-7%	10µM*	-3%	-4%	-5%
CC(C)(C)c1cc(=O)n(-c2ccccc2)[nH]1	-9%	i	4%	-25%	3%	18µM*
O=C(O)c1cccc(-n2sc3ccccc3c2=O)c1	-7%	x	8.9µM*	-10%	0%	x
CC1=C(CCC(=O)O)c2cc3nc(cc4[nH]c(cc5[nH]c(cc1n2)c(C)c5C(C)O)c(C)c4C(C)O)C(C)=C3CCC(=O)O (configuration not stated)	u	-24%	x	x	16µM*	-8%
O=C(NN1C(=O)/C(=C/c2ccc(O)c(O)c2)SC1=S)c1ccccc1	12%	x	3%	u	8%	-29%
O=S(=O)(O)c1cc2oc(-c3ccccc3)nc2c2ccccc12	12%	x	8%	-6%	x	x
O=C1Cc2cccc(=O)c(O)c2C(=O)O1	x	x	4µM*	u	x	x
CCN(CC)CCCCN1c2ccccc2Sc2ccccc21	-4%	x	-12%	2%	x	1%
Cc1ccc(NC(=O)CN(C)C(=O)c2cccc(-n3cccc3)c2)cc1	0.95µM*	x	u	u	x	x
COc1ccc(-c2nn(-c3ccccc3)cc2/C=C2/SC(=S)N(CCC(=O)O)C2=O)cc1	17µM*	x	29%	20µM*	x	-2%
CSc1nsc(/C=C/Nc2ccc(F)cc2F)c1C#N	-11%	i	u	-5%	7%	-21%

High-throughput results from PubChem BioAssay.
